Data from PubChem BioAssay AID463173 (ICCB-Longwood Screening Facility, Harvard Medical School, 2010).
Among all 52,000 compounds or so, about 4,300 (8.3%) were called active. The sample as a whole holds a higher share of actives than the screen did. A number with no mark means an inactive call. No stated cut-off is given here; in the data, active means survival mostly below about 52% (no sharp cut-off); inactive means mostly above about 56%.

Each compound was assayed on DeltatarO mutant (assay: growth inhibition of S. aureus wild type versus tarO mutant, primary screen, teichoic acid synthesis inhibitors, RN4220, OD600 (AID 463173)). Settings: OD600, 18 h, stronger effect = lower value, screened at 18.75 µg/mL (by protocol).

In order of falling survival:
1. Oc1ccc(CNc2ccccc2Cl)c2cccnc12  115%
2. CCCC(=O)Nc1nnc(S(=O)(=O)N(C)c2ccccc2)s1  108%
3. CCN(c1ccccc1)S(=O)(=O)c1nnc(NC(=O)COc2cccc(C)c2)s1  107%
4. CCc1ccccc1NC(=O)N1CCOc2ccccc21  106%
5. CCN(c1cc(C)cc(C)c1)S(=O)(=O)c1nnc(NC(=O)C2CCCCC2)s1  105%
6. COc1ccc(Br)c2c1-c1nc(NC(=O)c3ccccc3SC)sc1C2  105%
7. CCc1nonc1NC(=O)c1oc2cc(C)c(C)cc2c1C  102%
8. Cc1ccc(NC(=O)c2ccco2)c(OCc2cc(=O)n3cc(C)sc3n2)c1  102%
9. Cc1c(C)n(Cc2ccccc2)c2ccc(C(=O)N3CCN(c4ccccc4)CC3)cc12  99%
10. Cc1cccc(N(C)S(=O)(=O)c2nnc(NC(=O)C(C)(C)C)s2)c1  99%
11. Cc1ccccc1-c1noc(-c2ccc(NCc3cccnc3)c([N+](=O)[O-])c2)n1  98%
12. CCOC(=O)c1cc(C(=O)OCC)c(=S)[nH]c1O  98%
13. CCc1oc(C(=O)O)cc1CN  97%
14. CCN(CC)S(=O)(=O)c1nnc(NC(=O)COc2ccccc2Cl)s1  95%
15. Fc1ccc(N2CCN(c3nc4ccccc4c4nc(-c5cccnc5)nn34)CC2)cc1  93%
16. COc1ccc(-n2nc3c(N4CCCC(C(=O)NCc5ccccc5C)C4)nnc(C)c3c2C)cc1 (stereo not drawn)  90%
17. COc1ccc(/C=C/c2nc(C#N)c(N3CCN(c4ccccc4)CC3)o2)cc1OC  88%
18. Cc1ccc(S(=O)(=O)NCCc2nnc3ccc(SCC(=O)Nc4ccc(F)cc4F)nn23)cc1  88%
19. CC(C)C(=O)Nc1cccc(C(=O)Nc2nncs2)c1  87%
20. CCOC(=O)c1ccc(CN(Cc2ccc(F)cc2)S(=O)(=O)c2ccc(F)cc2)cc1  87%
21. CCN(C(=O)Cn1cnc2c1c(=O)n(C)c(=O)n2C)c1ccccc1C  87%
22. COc1ccc(OC(=O)c2ccc3snnc3c2)cc1  86%
23. Cc1ccc(C)c(NS(=O)(=O)c2cc3c(cc2Cl)NC(=O)CO3)c1  85%
24. O=C(Nc1ccc(Br)cc1)Nc1nc2c(s1)CCCCCC2  83%
25. CCc1nnc(NC(=O)c2ccc(S(=O)(=O)N3CCc4ccccc4C3)cc2)s1  83%
26. Cc1cccc(N2CCN(C(=O)CN3C(=O)CSc4c3c(C)nn4-c3ccccc3)CC2)c1C  83%
27. COc1ccc(C(=O)Nc2nnc(S(=O)(=O)N(C)c3ccc(Cl)cc3)s2)cc1OC  83%
28. O=C(CSc1nc(-c2ccc(F)cc2)[nH]c1-c1ccccc1)NCC1CCCO1 (stereo not drawn)  82%
29. COc1cc(CN(C(=O)c2cccc(Cl)c2)c2ccccn2)cc(OC)c1OC  82%
30. CCOC(=O)c1cc2ccccc2[nH]c1=O  82%
31. C[N+](C)(C)CCNC(=O)c1ccc(/C=N/O)nc1  81%
32. CSc1ccc(C2c3c(oc4ccc(F)cc4c3=O)C(=O)N2c2ccc(C)cn2)cc1 (stereo not drawn)  81%
33. CCOC(=O)c1ccc(CN(Cc2ccc(Cl)cc2Cl)S(=O)(=O)c2cccc(Cl)c2)cc1  80%
34. CCCC12CN3CC(C)(CN(C1)C3c1ccc(OCc3ccccc3)cc1)C2=O (stereo not drawn)  80%
35. COc1ccc(C(=O)Nc2nnc(S(=O)(=O)N(C)c3ccc(C)cc3)s2)cc1  79%
36. CCOC(=O)Nc1ccc2c(c1)OCO2  79%
37. CCOc1ccc(NC(=O)CN(Cc2ccccc2)S(=O)(=O)c2ccc(Cl)cc2)cc1  78%
38. Cc1ccc(Cn2cc(S(=O)(=O)c3ccc(Cl)cc3)c(=O)c3cc4c(cc32)OCO4)cc1  77%
39. CCN(CC)S(=O)(=O)c1ccc(NC(=O)c2ccccc2)cc1  77%
40. Cc1ccc(NC(=O)CN2C=NS(=O)(=O)c3ccccc32)cc1  76%
41. O=C(/C=C/c1ccccc1)Nc1ccc2c(c1)OCCO2  76%
42. CCN(c1ccc(C)cc1C)S(=O)(=O)c1nnc(NC(=O)CC(C)C)s1  75%
43. CC(C)Cn1cc(NC(=O)NCc2ccccc2)c2ccccc2c1=O  74%
44. Cc1ccccc1OCC(=O)Nc1nnc(S(=O)(=O)N2CCCCCC2)s1  73%
45. CCOC(=O)c1ccc(CN(Cc2ccc(C)cc2)S(=O)(=O)c2ccc(NC(C)=O)cc2)cc1  73%
46. COc1ccc(-c2onc(C)c2C)cc1S(=O)(=O)NC1CCCCC1  72%
47. CCN(c1cccc(C)c1)S(=O)(=O)c1nnc(NC(=O)C2CCCCC2)s1  71%
48. Cc1nnc(NC(=O)c2ccccc2)s1  71%
49. O=C(c1ccc2c(c1)C(=O)N(CCCO)C2=O)c1ccc2c(c1)C(=O)N(CCCO)C2=O  70%
50. O=C(COc1ccccc1Cl)Nc1nnc(S(=O)(=O)N2CCCCCC2)s1  70%
51. Cc1ccc2nc(N(Cc3cccnc3)C(=O)c3ccc4c(c3)OCCO4)sc2c1  70%
52. Cc1ccc(S(=O)(=O)Nc2ccc(-c3ccc(N4CCCCCC4)nn3)cc2)c(C)c1  70%
53. O=C(Nc1ccc(F)cc1)c1cccc(N2CCCS2(=O)=O)c1  70%
54. COC(=O)c1ccc(NC(=O)CN(CCc2ccccc2)S(=O)(=O)c2ccc(OC)cc2)cc1  69%
55. Cc1ccc(NC(=O)Nc2nc3c(s2)CCCCCC3)cc1C  69%
56. COc1ccc(Br)c2c1-c1nc(NC(=O)c3ccccc3F)sc1C2  69%
57. Cc1ccccc1OCC(=O)Nc1nnc(S(=O)(=O)N(C)c2ccccc2)s1  67%
58. Cc1ccc(NC(=O)c2c(NC(=O)c3ccc(F)cc3)sc3c2CCCC3)cc1C  67%
59. COc1ccc(Br)c2c1-c1nc(NC(=O)c3ccc(F)cc3)sc1C2  67%
60. CCCCC(=O)Nc1nnc(S(=O)(=O)N(CC)c2cc(C)cc(C)c2)s1  66%
61. COc1ccc(CNC(=O)CCS(=O)(=O)c2cc3c4c(c2)CCN4C(=O)CC3)cc1OC  66%
62. COc1ccc(-c2noc(-c3ccc(NC(C)c4ccccc4)c([N+](=O)[O-])c3)n2)cc1OC (stereo not drawn)  65%
63. CC(=O)N1c2ccc(S(=O)(=O)N3CCCCCC3)cc2CC1C(=O)NCc1cccc(F)c1 (stereo not drawn)  65%
64. CCOc1ccc(CCNC(=O)C2CCN(C(=O)N3CC(CC)Oc4ccc(C)cc43)CC2)cc1 (stereo not drawn)  63%
65. Cc1ccc(NC(=O)CCNS(=O)(=O)c2cccs2)cc1F  63%
66. COc1ccc(NC(=O)c2sc3nc4c(cc3c2N)CCCCCC4)c(OC)c1  62%
67. CCOC(=O)c1ccc(NC(=O)CN(Cc2ccc(C)cc2)S(=O)(=O)c2ccc(C)cc2)cc1  58%
68. CC(C)C(=O)Nc1cccc(C(=O)Nc2nnc(C(F)(F)F)s2)c1  58%
69. COCCCNC(=O)c1ccc2c(c1)NC(=O)C(C(C)C)N2 (stereo not drawn)  57%
70. CCN(c1ccc(C)cc1C)S(=O)(=O)c1nnc(NC(=O)c2ccccc2OC)s1  55%
71. Cc1ccc(S(=O)(=O)N(CC(=O)Nc2ccc(C(C)C)cc2)Cc2ccccc2)cc1  54%
72. COc1ccc(Br)c2c1-c1nc(NC(=O)c3cccc(C)c3)sc1C2  44%
73. CN(c1ccccc1)S(=O)(=O)c1nnc(NC(=O)c2cccs2)s1  43%

O=C(COc1ccccc1F)Nc1nnc(S(=O)(=O)N2CCCCCC2)s1 was tested, and the survival was 51% (active).
For O=C(COc1ccccc1Cl)Nc1nnc(S(=O)(=O)N2CCCC2)s1, the survival was 39% (active).
Cc1ccccc1OCC(=O)Nc1nnc(S(=O)(=O)N2CCCC2)s1 was tested, and the survival was 42% (active).
With COC(=O)c1ccc(NC(=O)CN(Cc2ccccc2)S(=O)(=O)c2ccc(Cl)cc2)cc1 the survival was 40% (active).
For CC(=O)Nc1ccc(S(=O)(=O)N(Cc2ccccc2)Cc2ccccc2)cc1, the survival was 54% (active).
CCOC(=O)c1ccc(CN(Cc2ccccc2)S(=O)(=O)c2ccc(Cl)cc2)cc1 was tested, and the survival was 32% (active).
In the case of COC(=O)c1ccc(NC(=O)CN(Cc2ccccc2)S(=O)(=O)c2ccc(C)cc2)cc1, the survival is reported as 42% (active).
In the case of O=C(Nc1nc2c(s1)CCCCCC2)Nc1ccc(F)cc1F, the survival is reported as 0% (active).
For CCN(c1cccc(C)c1)S(=O)(=O)c1nnc(NC(=O)c2cccs2)s1, the survival was 21% (active).
With CCN(c1cc(C)cc(C)c1)S(=O)(=O)c1nnc(NC(=O)c2cccc(F)c2)s1 the survival was 37% (active).
CCN(c1cc(C)cc(C)c1)S(=O)(=O)c1nnc(NC(=O)c2cccs2)s1 was tested, and the survival was 25% (active).
For Cc1cccc(N(C)S(=O)(=O)c2nnc(NC(=O)c3cccs3)s2)c1, the survival was 26% (active).
For CCN(c1ccc(C)cc1C)S(=O)(=O)c1nnc(NC(=O)c2ccc(F)cc2)s1, the survival was 14% (active).
CCOC(=O)c1cnc(SCC)[nH]c1=O was tested, and the survival was 41% (active).
In the case of COc1ccc(C(=O)Nc2nc3c(s2)Cc2c(Br)ccc(OC)c2-3)cc1OC, the survival is reported as 36% (active).
For COc1cc(C(=O)Nc2nc3c(s2)Cc2c(Br)ccc(OC)c2-3)cc(OC)c1OC, the survival was 36% (active).
With COc1cc(C(=O)Nc2nnc(S(=O)(=O)N(C)c3ccccc3)s2)cc(OC)c1OC the survival was 40% (active).
For CN(c1ccccc1)S(=O)(=O)c1nnc(NC(=O)c2ccccc2)s1, the survival was 32% (active).
O=C(Nc1nnc(C(F)(F)F)s1)c1ccccc1 was tested, and the survival was 24% (active).
With NC(=O)/C=C/C(=O)Nc1ccc2c(c1)OCO2 the survival was 33% (active).
